Results from ChEMBL document CHEMBL3988442, “University of Dundee, Small-Polar-MMV Screening Library” (2021).

Columns and labels:
[1] = biological target: T1, Aspartate--tRNA(Asp/Asn) ligase (Mycobacterium tuberculosis (strain ATCC 25618 / H37Rv)) (UniProt P9WFW3); assay: Assay for Asp RNA synthetase-1 from Mycobacterium tuberculosis; assay type: functional; set-up: scale not given: direction of the effect not stated beside the values; settings: 30 µM; note: in the data most compounds retested in dose-response had high values
T1 sequence (whole entry): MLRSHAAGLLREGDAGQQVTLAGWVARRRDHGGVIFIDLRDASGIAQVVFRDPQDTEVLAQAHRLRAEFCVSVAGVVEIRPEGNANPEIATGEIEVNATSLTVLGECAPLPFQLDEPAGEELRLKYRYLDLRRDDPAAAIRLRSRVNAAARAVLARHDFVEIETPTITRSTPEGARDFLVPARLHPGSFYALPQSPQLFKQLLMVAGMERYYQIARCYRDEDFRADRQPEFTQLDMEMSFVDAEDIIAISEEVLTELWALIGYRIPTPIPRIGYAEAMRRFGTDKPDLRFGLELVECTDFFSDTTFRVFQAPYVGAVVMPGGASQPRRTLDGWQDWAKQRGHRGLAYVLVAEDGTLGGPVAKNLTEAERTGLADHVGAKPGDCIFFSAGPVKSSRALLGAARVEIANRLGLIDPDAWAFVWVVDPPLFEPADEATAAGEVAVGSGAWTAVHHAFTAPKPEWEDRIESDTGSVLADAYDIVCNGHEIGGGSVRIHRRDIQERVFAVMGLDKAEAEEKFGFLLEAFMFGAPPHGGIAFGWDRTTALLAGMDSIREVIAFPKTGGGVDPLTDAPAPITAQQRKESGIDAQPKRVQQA

[2] = biological target: Shiga toxin 2 (Escherichia coli O157:H7) (UniProt P09385+P09386); assay: E. coli 0.157:H7 Shiga Toxin SOP - stx2 screening assay; assay type: functional; set-up: scale not given: direction of the effect not stated beside the values; settings: 30 µM

Row | Structure (SMILES) | Percent Effect [1] [%] | Percent Effect [2] [%]
1 | O=C(c1cccn1Cc1cccs1)N1CCCC1Cn1cccn1 (configuration not stated) | -0.702 | 14.5
2 | N#Cc1ccccc1OCCN1CCC(N2CCNC2=O)CC1 | -0.816 | -50.9
3 | Cc1ccc(C2CCCCCN2Cc2cn(C)nc2C)cc1 (configuration not stated) | -5.2 | -29
4 | O=C(c1cscn1)N1C[C@H]2CCCC(OCc3cccnc3)[C@H]2C1 (some centres not stated) | 6.49 | -13.5
5 | Cc1nccn1C1CCCN(C(=O)c2ccc(N(C)C)nc2)C1 (configuration not stated) | -1.91 | 26
6 | CCCN1CCC(N(Cc2ncc(C)o2)C(C)=O)C1 (configuration not stated) | 2.38 | 2.8
7 | CCn1c(Cn2cncn2)nnc1C1CCN(C(=O)CCSC)CC1 | 1.37 | 8.61
8 | Cc1ncccc1NC(=O)C1=NOC2(CCN(Cc3nccs3)C2)C1 (configuration not stated) | 10.6 | -15.4
9 | COc1cccc2c1ccn2CCNC(=O)C(C)C | 6.33 | -17
10 | COCC(=O)N1CCCn2c(CN3CCCCC3)nnc2C1 | 1.5 | -19.1
11 | O=C(CCCc1nnc(-c2ccccc2)o1)N1CCN(CCO)CC1 | 2.54 | -26.3
12 | COc1ccc(CC(=O)N(C)Cc2nnc3ccccn23)cc1 | 2.36 | 2.4
13 | COc1ccc(CNCc2ccnc(N3CCOCC3)c2)c(OC)c1 | 1.38 | 17.1
14 | Cc1nc(C(=O)N2CCC(Nc3cccnn3)CC2)cs1 | -7.35 | -19.2
15 | Cc1ncc2c(n1)CN(Cc1nc3ccccc3o1)CC2 | -5.8 | -2.56
16 | COc1ccc2c(c1)CCCN2Cc1nc2c(cnn2C)c(=O)[nH]1 | -4.23 | -5.78
17 | O=C(CCN1CCCC1c1cccs1)N1CCc2sccc2C1 (configuration not stated) | -0.954 | 1.91
18 | CCc1sc(-c2nnc(CNCCn3cc(C)cn3)o2)cc1C | 2.52 | -107
19 | O=C(NCc1ccco1)c1nn(C2CCS(=O)(=O)C2)c2c1CCCC2 (configuration not stated) | -2.28 | 8.96
20 | CCc1nccc(CN2CCCC(c3nn(C)c(=O)n3CC)C2)n1 (configuration not stated) | 1.68 | 10.8
21 | CSc1ccc(S(=O)(=O)N2CCCCC2CCNC(C)=O)cc1 (configuration not stated) | 7.57 | -4.85
22 | O=S(=O)(Cc1ccccc1)N1CCCn2cnc(CN3CCCC3)c2C1 | 16 | -5.12
23 | Cc1ccc(OC2(C(=O)O)CCN(C(=O)c3nc(C)oc3C)CC2)cn1 | -2.19 | 0.158
24 | Cn1nc(CNC(=O)C2COc3ccccc3O2)cc1C1CC1 (configuration not stated) | 6.34 | 17
25 | CC1CCCN(CCNC(=O)c2ccn(-c3ccccc3)n2)C1 (configuration not stated) | 5.86 | -20.3
26 | NC(=O)C1CN(C(=O)Nc2ccccc2-c2cccs2)CCO1 (configuration not stated) | -9.88 | -14.7

Row | Structure (SMILES) | Percent Effect [1] [%] | Percent Effect [2] [%]
27 | O=C(c1ccsc1)N1CCOC2(CCN(Cc3cccnc3)CC2)C1 | 0.932 | -9.41
28 | COC[C@@H]1CC[C@H]2[C@H](CCN2S(=O)(=O)c2cccc(C)c2)O1 | 3.92 | -4.66
29 | O=C(NCc1ccco1)[C@@H]1CCO[C@@H]2CCN(c3ccncn3)C[C@H]21 | 1.19 | -15.1
30 | CN1CCN(c2cc(CNC(=O)c3ccc(=O)[nH]n3)ccn2)CC1 | -0.544 | -57.8
31 | CC(C)(C)NC(=O)NC(=O)CNC(C)(C)c1ccc2c(c1)OCCO2 | 0.459 | 41.7
32 | Cc1ccccc1CSc1nc(N)cc(N2CCOC(C(N)=O)C2)n1 (configuration not stated) | 3.12 | -13.5
33 | COc1c(C2CCCN2CC(=O)Nc2cc(C)no2)c(C)nn1C (configuration not stated) | 2.74 | 12.9
34 | O=C(Nc1ccc(F)cc1)N1C[C@H]2CC[C@@H]1CN(Cc1cccnc1)C2 | 0.632 | -26.1
35 | Cc1cc(-c2cnc(NCc3cccnc3)nc2C(C)C)on1 | 6.13 | 10.2
36 | CCCN1CCC(NC(=O)NCCc2nc(CC)c(C)s2)CC1 | -5.93 | 19.2
37 | OC(COCc1ccc(Cl)cc1)CN1CCC(c2ccn[nH]2)CC1 (configuration not stated) | -1.57 | -33
38 | Cc1ccc(C(=O)N2CCC3(CC2)CC(c2ccccc2)C(=O)N3)cn1 (configuration not stated) | 7.75 | -10.4
39 | CC(C)CCCNC(=O)Nc1ccc(F)c(C(N)=O)c1 | -3.06 | -45.5
40 | Cc1csc2c(=O)n3c(nc12)CCN(C(=O)c1cccnc1)CC3 | -0.521 | 6.12
41 | COc1cc(C)nc(N2CCN(C(=O)CCn3cc(C)cn3)CC2)n1 | -3.63 | 12
42 | CN1CCCN(C(=O)c2ccc3c(c2)nc(N2CCOCC2)n3C)CC1 | -3.09 | -5.95
43 | Cc1cc(CN2CCN(C(=O)NC(C)Cn3ccnc3)CC2)no1 (configuration not stated) | -1.75 | 21
44 | Cc1ccc(CC2CCCN2CC(=O)NCc2ccccn2)cc1 (configuration not stated) | 0.629 | -4.96
45 | Cc1ccc2oc(C(=O)N3CCc4nnc(N(C)C)cc4C3)cc2n1 | 1.25 | -14.3
46 | COCC(O)CNC(=O)c1coc(COc2ccc3sc(C)nc3c2)n1 (configuration not stated) | 5.55 | -20
47 | Cc1ccc(CNC(=O)CN2CCN(CC(O)c3ccco3)CC2)cc1 (configuration not stated) | -6.22 | -10.6
48 | O=S(=O)(CCNC1CCc2ncnn2C1)c1ccccc1 (configuration not stated) | 1.06 | -24.1
49 | Cc1cccc(N2CCN(CCNC(=O)C(C)n3cncn3)CC2)c1 (configuration not stated) | 2.75 | 15.6
50 | COCc1ccccc1CNc1cc(N2CCCC2CO)ncn1 (configuration not stated) | -1.49 | -4.23
51 | Cn1ccc2ccnc(CC3CN(C(=O)C4CCC(F)(F)CC4)C3)c21 | 0.551 | -23.1
52 | Cc1ccc(C(=O)N2CCN(C(=O)NC(C)Cn3ccnc3)CC2)o1 (configuration not stated) | -1.92 | 17.6

Row | Structure (SMILES) | Percent Effect [1] [%] | Percent Effect [2] [%]
53 | CCc1ccc(-n2c(=O)[nH]c3nc(N4CCSCC4)ncc3c2=O)cc1 | 15.3 | -13.5
54 | CN(Cc1ccc2c(c1)OCCO2)C(=O)NCCc1cnn(C)c1 | 3 | 26.7
55 | Cc1ccc(C(=O)N2CCC3(CC2)CC(N2CCCC2)C3)cc1 | 0.137 | -9.41
56 | CCc1[nH]ncc1C(=O)N1CCCN(Cc2cnn(C)c2)CC1 | -0.259 | 17.2
57 | COc1ccccc1Oc1ncccc1CNC(=O)C(C)N1CCCC1 (configuration not stated) | -0.0279 | 6.37
58 | NCC1Cn2nnc(-c3cccc(F)c3)c2CO1 (configuration not stated) | 1.16 | -69.1
59 | O=C(NCCn1ccc(-c2ccncc2)n1)c1ccncc1 | 1.52 | -65.9
60 | C[C@@H]1CN(C(=O)c2ccsc2)C[C@]12CCN(c1ccsc1)C2=O | -1.75 | 1.46
61 | CNC(=O)C1Cn2ccnc2C2(CCN(CCF)CC2)O1 (configuration not stated) | 2.17 | -8.7
62 | CCOc1cccc(C(=O)NCCC(=O)Nc2ccncc2)c1 | -3.32 | -80.5
63 | O=C(CSc1ccc(F)c(F)c1)NS(=O)(=O)c1ccc2c(c1)OCCO2 | 3.35 | 10.6
64 | CC(NC(=O)NCCCn1cccn1)c1ccc2c(c1)NC(=O)CO2 (configuration not stated) | -5.91 | -20.8
65 | Cc1cnc(CN(C)C2CCN(CCn3cc(C#N)cn3)C2)o1 (configuration not stated) | 5.46 | 17.1
66 | CC(=O)N1CCOCC2(CCN(Cc3ccc(C)s3)CC2)C1 | 0.408 | -23.3
67 | O=C(NCCO)C1(Cc2cc(-c3ccc(F)cc3F)no2)CCOCC1 | 2.58 | 1.08
68 | COCc1cccc(C(=O)N2CCCCC2c2nccs2)c1 (configuration not stated) | -3.8 | 18.2
69 | O=C(C1CCOCC1)N1C[C@@H]2C[C@@H](c3nc(C4CC4)cs3)O[C@@H]2C1 | 2.07 | 17.3
70 | c1csc(-c2nc(CN3CCOC(Cn4cccn4)C3)co2)c1 (configuration not stated) | 9.95 | 13.2
71 | COc1ncccc1C(=O)Nc1nc2c(s1)CN(S(=O)(=O)C1CC1)CC2 | -4.8 | -20
72 | CS(=O)(=O)N1Cc2nccn2CC(Cn2ncccc2=O)C1 (configuration not stated) | 1.17 | -8.61
73 | c1cnc(N2CCOC3(CCN(CC4CCCCC4)CC3)C2)nc1 | -0.897 | -3.02
74 | CCN1CCN(c2nc(C(C)C)nc3c(C)nn(CC)c23)CC1 | -2.11 | -52.4
75 | NC(=O)C1CN(Cc2c[nH]cn2)CCN(C2CCOCC2)C1 (configuration not stated) | -0.938 | -0.548
76 | Cc1ccc(CN2Cc3c(C(=O)N(C)C)nn(C)c3C2)s1 | 1.3 | -23.6
77 | CCCOCC(=O)NC1CCc2nc(C)cn2C1 (configuration not stated) | 1.62 | 7.61
78 | CC(CN1CCOCC1)NCC1CCN(c2cnn(C)c(=O)c2)CC1 (configuration not stated) | 2.84 | -6.71

Row | Structure (SMILES) | Percent Effect [1] [%] | Percent Effect [2] [%]
79 | Cn1cc(CN2CCC3(CCCN(Cc4ccccn4)C3)CC2)cn1 | -0.638 | -6.22
80 | OC(CN1CCCCCCC1)c1ccc(F)cc1 (configuration not stated) | -2.26 | 10.8
81 | O=C(C1=CC2(CCNCC2)c2ccccc21)N1CCCC1 | 3.17 | -0.391
82 | O=S(=O)(Nc1cnn(C2CCOCC2)c1)c1ccc2c(c1)CCO2 | 0.452 | -15.1
83 | CC(=O)NCCNC(=O)N(C)Cc1ccc2c(c1)OCCO2 | -4.52 | 15.2
84 | CC(C)N1CCOCC2(CN(Cc3nccs3)CCO2)C1 (configuration not stated) | 2.14 | -11.3
85 | Cc1ncccc1OC1(C(=O)NCCCN2CCOCC2)CCNCC1 | 1.19 | -8.28
86 | CC(C)C(NC(=O)Cn1ccc(=O)n(C)c1=O)c1ccc(F)cc1 (configuration not stated) | 4.7 | -13.7
87 | CS(=O)(=O)N1CCCC12CCCN(S(=O)(=O)c1ccc(F)cc1)C2 (configuration not stated) | -6.05 | 7.82
88 | Cc1ccc(-c2noc(CN3CCOC(CN(C)C)C3)n2)cc1F (configuration not stated) | 3.61 | 24.6
89 | CC(=O)N1CC[C@H]2OCC[C@@]2(C(=O)NCc2ccco2)C1 | 0.379 | -17.2
90 | CCC(=O)N1CCN(C(=O)CCn2cccn2)CC1 | -2.56 | -8.34
91 | CN(C)C(=O)N1C[C@H](Oc2ccccn2)[C@H]2OCCC[C@H]21 | 2.67 | -3.38
92 | Cc1cnn(CC2CCCN2Cc2nnsc2Cl)c1 (configuration not stated) | -2.88 | 9.02
93 | O=S(=O)(c1cccnc1)N1CCN(CCn2ccnc2)CC1 | -4.66 | -38.1
94 | O=C(Cn1c(=O)n(Cc2ccco2)c2ncccc21)NC1CCCCC1 | -3.2 | -5.4
95 | NS(=O)(=O)CCNC(=O)c1ccc(-c2ccc(F)cc2)cc1F | 16.3 | -53.6
96 | CN(Cc1nnc(C2CC2)o1)C1CCN(CCCc2cnn(C)c2)C1 (configuration not stated) | 5.28 | -45.6
97 | Cc1nc(CN2CCCC(NCc3c(C)nc4sccn34)C2)no1 (configuration not stated) | 2.46 | -20.2
98 | O=C(N1CCCC1)N1CCN(CC2CC2)c2ncccc2C1 | 3.25 | -4.59
99 | CN(C(=O)c1ccccc1Cl)C1CCN(c2ccccn2)CC1 | 5.42 | 19.1
100 | Cc1ccccc1-n1ncc(C(=O)N2CCCC2c2cnn(C)c2)c1C (configuration not stated) | 0.583 | 10.1
101 | O=C(c1ccc[nH]1)N1CCCC(c2cc(C(F)(F)F)[nH]n2)C1 (configuration not stated) | 3.68 | 36.4
